Laboratory results: the supplement of paper PMC4100887
± gives the standard deviation of the averaged measurements.

Columns and labels:
IMR-90 = assay: relative cell viability (ATPlite) vs untreated control (fraction); higher = less toxic; settings: 1 µM; 72 h
K562 [1] = assay: as above; settings: 1 µM; 72 h
K562 [2] = assay: relative cell viability (ATPlite) vs untreated control, with imatinib (fraction); higher = less toxic; settings: 1 µM; 72 h; imatinib 0.125 µM

| Structure (SMILES) | relative cell viability (IMR-90) | relative cell viability (K562 [1]) | relative cell viability (K562 [2]) |
| --- | --- | --- | --- |
| COc1ccc(Cl)cc1NC(=O)Nc1cc(C)nc2ccccc12 [IGF-1R Inhibitor II] | 1.04 ± 0.08 | 0.933 ± 0.014 | 0.798 ± 0.018 |
| COc1cc(SC)ccc1C(=O)N1CCC(Cc2ccccc2)CC1 [p38 MAP Kinase Inhibitor VI, JX401] | 1.03 ± 0.094 | 0.807 ± 0.042 | 0.716 ± 0.023 |
| O=C1NC(=O)C(c2c[nH]c3ccccc23)=C1c1c[nH]c2ccccc12 [Bisindolylmaleimide IV] | 0.826 ± 0.14 | 0.936 ± 0.053 | 0.851 ± 0.024 |
| CCN(CC)C(=O)c1ccc(Nc2nc(OCC3CCCCC3)c3[nH]cnc3n2)cc1 [Cdk2 Inhibitor IV, NU6140] | 1.03 ± 0.076 | 0.775 ± 0.041 | 0.672 ± 0.031 |
| CC(=O)O/N=C1/C(c2c(O)[nH]c3cc(Br)ccc23)=Nc2ccccc21 [GSK-3 Inhibitor X] | 0.903 ± 0.052 | 0.885 ± 0.08 | 0.76 ± 0.036 |
| O=c1[nH][nH]c2nnc(-c3c(-c4ccccc4)nn4ccccc34)cc12 [ERK Inhibitor II, Negative control] | 0.966 ± 0.077 | 0.833 ± 0.086 | 0.758 ± 0.019 |
| CC(=O)c1ccc(N2CCOCC2)cc1O [DNA-PK Inhibitor III] | 1.02 ± 0.093 | 0.878 ± 0.059 | 0.782 ± 0.027 |
| OCC(O)CCO/N=C1\C(c2c(O)[nH]c3ccccc23)=Nc2ccccc21 (centres undefined) [Indirubin Derivative E804] | 0.974 ± 0.098 | 0.753 ± 0.058 | 0.644 ± 0.071 |
